According to PMC4336329 (PLoS ONE, 2015):
The campaign covered roughly 310,000 compounds. About 14,000 (4.5%) showed an effect of 50% or more. The effect is printed as a negative number. The full list was thinned out, with strong results kept by preference.

target: human ether-à-go-go-related gene (hERG) potassium channel (human, UniProt Q12809); test: primary screen, population patch clamp on CHO cells stably expressing hERG; higher = less effect of the substance
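Note: peak tail current of the secondary pulse compared with the same well before compound.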

Chain of human ether-à-go-go-related gene (hERG) potassium channel (Q12809 whole entry, looked up): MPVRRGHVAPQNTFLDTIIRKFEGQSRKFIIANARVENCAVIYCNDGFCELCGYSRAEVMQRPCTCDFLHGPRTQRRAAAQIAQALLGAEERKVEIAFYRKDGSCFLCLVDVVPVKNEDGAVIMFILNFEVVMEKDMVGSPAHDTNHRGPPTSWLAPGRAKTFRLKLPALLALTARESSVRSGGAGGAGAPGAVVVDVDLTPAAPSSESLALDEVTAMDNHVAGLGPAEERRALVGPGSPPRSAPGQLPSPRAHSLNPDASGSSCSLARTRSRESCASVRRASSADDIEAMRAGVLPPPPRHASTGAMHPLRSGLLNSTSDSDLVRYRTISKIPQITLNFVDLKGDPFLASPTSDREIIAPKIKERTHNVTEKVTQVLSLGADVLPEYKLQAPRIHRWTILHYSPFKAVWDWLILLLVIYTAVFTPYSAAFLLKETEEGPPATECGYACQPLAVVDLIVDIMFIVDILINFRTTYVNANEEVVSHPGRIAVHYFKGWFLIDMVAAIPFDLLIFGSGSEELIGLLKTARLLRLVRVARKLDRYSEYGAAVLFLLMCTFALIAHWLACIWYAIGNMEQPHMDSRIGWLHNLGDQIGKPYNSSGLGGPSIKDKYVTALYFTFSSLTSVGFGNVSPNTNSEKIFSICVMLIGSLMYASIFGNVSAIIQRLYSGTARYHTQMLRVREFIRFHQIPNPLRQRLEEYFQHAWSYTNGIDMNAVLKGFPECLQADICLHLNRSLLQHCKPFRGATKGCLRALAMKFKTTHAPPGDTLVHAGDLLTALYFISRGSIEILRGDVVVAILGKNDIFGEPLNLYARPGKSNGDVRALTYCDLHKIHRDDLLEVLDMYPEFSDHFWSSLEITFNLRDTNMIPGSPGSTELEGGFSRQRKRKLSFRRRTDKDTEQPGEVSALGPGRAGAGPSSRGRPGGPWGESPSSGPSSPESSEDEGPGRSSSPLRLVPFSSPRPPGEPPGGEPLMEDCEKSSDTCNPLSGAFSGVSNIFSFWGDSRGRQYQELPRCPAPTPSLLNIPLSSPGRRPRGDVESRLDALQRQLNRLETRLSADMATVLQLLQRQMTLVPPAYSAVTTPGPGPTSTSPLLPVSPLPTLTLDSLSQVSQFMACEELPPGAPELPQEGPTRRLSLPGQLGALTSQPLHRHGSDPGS

SMILES	hERG current change (%, negative = inhibition) at 10uM [%]
COc1ccccc1NC(=O)CN(Cc1ccco1)C(=O)c1cncc(Br)c1	-22.4
COC(=O)N/N=C(\C)c1ccc(Br)cc1	11.6
COC(=O)C1=C(C(=O)OC)C(c2cc([N+](=O)[O-])ccc2O)c2sc(=O)[nH]c2S1 (centres unmarked)	1.28
CCn1cc(C(=O)N2CCCC(C(=O)c3ccc4ccccc4c3)C2)cn1 (centres unmarked)	-18.1
COc1ccc(-c2nc3c(=O)n(C)c(=O)[nH]c3n2CCc2ccccc2)cc1	22.1
CCC1CCCCN1CCCNC(=O)c1ccc(CS(=O)(=O)c2ccccc2OC)o1 (centres unmarked)	6.46
C/C(=N\NC(=O)CSc1nc(C)cc(C)n1)c1ccc2c(c1)OCCO2	18.3
COc1ccc(N2C(=O)C3C(c4ccc(OC)cc4O)NC(Cc4ccccc4)(C(=O)O)C3C2=O)cc1 (centres unmarked)	19.5
O=C(O)CC/C(=N/NC(=O)c1cccs1)c1ccccc1	6.16
CCc1ccccc1NC(=O)N1C2CCCC1CC(NC(C)=O)C2 (centres unmarked)	21.4
O=S(=O)(CCSc1nc2ccccc2o1)c1nc2ccccc2s1	-5.57
COC(=O)CS(=O)(=O)c1ccsc1C(=O)Nc1ccc(F)cc1	3.5
NC(=O)NN=C1C2CCCC1C(c1ccccc1)NC2c1ccccc1 (centres unmarked)	-7.17
COc1ccc(C(=O)Nc2ccc(N3CCOCC3)cc2)cc1OC	1.36
COc1ccc(C2CN(C)CC2C(=O)c2ccc(F)cc2)cc1Cl (centres unmarked)	-78.7
Cc1ccc2oc(C(=O)Nc3cc(C)on3)c(C)c2c1	-1.98
CCC(C)(C)NC(=O)C(c1ccc(OC)cc1)N(C(=O)CCC(=O)Nc1cc(C)on1)c1cccc(OC)c1 (centres unmarked)	1.47
COc1ccc(Cl)cc1NC(=O)CN(C)CC(=O)Nc1cc(OC)c(OC)c(OC)c1	-8.72
Cl.O=C(NCC(c1cccs1)N1CCOCC1)c1cc2ccccc2o1 (centres unmarked)	-15.7
O=C(O)C(=O)O.OC1CCCN(CC(O)COC(c2ccc(F)cc2)c2ccc(F)cc2)C1 (centres unmarked)	-57.6
COCCSc1ccccc1C(=O)Nc1ccc([N+](=O)[O-])cc1OC	-39.9
COCCn1c(SCCN2CCCCC2)nc2ccccc2c1=O	-78.4
CCCOc1ccc(/C=N/NC(=O)CN2CCCCC2)cc1OCC	-51.4

SMILES	hERG current change (%, negative = inhibition) at 10uM [%]
N#CC1(NC(=O)CSc2nnc(-c3ccccc3F)o2)CCCCC1	-13.1
Cc1cc(-c2nn(-c3ccccc3F)cc2CN2CCC(C(N)=O)CC2)c(C)s1	-28.5
COc1ccc(/C=C2/SC(=S)N(CCCC(=O)Nc3cccc(O)c3)C2=O)cc1	9.11
COc1ccc(-c2cc3nc(C)c(CCC(=O)NCc4ccc(F)cc4)c(C)n3n2)c(OC)c1	-60.4
CCOC(=O)C1CCN(C(=O)c2ccc(OC3CCN(C(=O)CCOC)CC3)cc2)CC1	8.91
CC1=CC(C)(C)N(C(=O)CSc2nnc(N)s2)c2ccccc21	6.19
CCn1c(C)nc2cc(C(=O)NNC(=S)Nc3ccc(F)cc3)ccc21	15.9
CC(NC(=O)CNC(=O)c1ccccc1F)c1ccc(-n2ccnc2)cc1 (centres unmarked)	-64
COc1ccccc1CNC(=O)COC(=O)c1cc(=O)[nH]c2ccccc12	1.03
CC(CCN1CCOCC1)c1ccccc1 (centres unmarked)	21.9
CC(C)N(Cc1ccccc1)CC(O)COc1ccc(S(=O)(=O)N2CCOCC2)cc1Cl (centres unmarked)	-32.3
O=C(O)C1CC1(c1ccccc1)c1ccccc1 (centres unmarked)	17.7
CCc1cccc(C)c1NC(=O)C1CCN(C(=O)c2ccc([N+](=O)[O-])cc2)CC1	-48.2
Cc1nn(C)cc1NC(=O)c1cc2nc(-c3ccco3)cc(C(F)(F)F)n2n1	4.66
Clc1ccc(CNC2CCN(Cc3ccccc3)CC2)cc1	-72.7
Cc1cc(N2CCN(C(=O)/C=C/C(=O)O)CC2)c2ccccc2n1	32.4
N#Cc1ccc(C(=O)NC2CCCc3ccccc32)cc1 (centres unmarked)	-52.8
COc1cccc(CC(=O)N2CCN(c3ccccc3[N+](=O)[O-])CC2)c1	-21
O=C(c1ccc2c3c(cccc13)CC2)C1CCCN(CC2CC2)C1 (centres unmarked)	-46.3
NC(=O)CCN1CCN(Cc2nc(C(c3ccccc3)c3ccccc3)no2)CC1	-25.6
O=C(O)c1ccc(/C=C/c2nc3ccccc3c(=O)[nH]2)cc1	17.5
COc1ccc(C(=O)NCc2nnc(SCCOc3ccccc3)n2C)cc1	-15.5
COc1cccc(C(=O)C2CCCN(C/C=C/c3ccccc3OC)C2)c1 (centres unmarked)	-68.4

SMILES	hERG current change (%, negative = inhibition) at 10uM [%]
Cc1nc2cc(C(F)(F)F)ccc2n1C1CCN(Cc2nnnn2CCc2ccccc2)CC1	-68.4
C=CCOc1ccccc1CN1CCC(CO)(CCOc2ccccc2)CC1	-81.9
CC(=O)N1CCN(c2ccc(NC(=O)c3ccc([N+](=O)[O-])o3)cc2Cl)CC1	-50
Cc1cc(C(=O)N2CCN(c3cc(Cl)ccc3C)CC2)on1	-58.7
COCCNC(=O)c1ccccc1-c1nc(-c2ccccc2Cl)no1	-9.09
CCC(C)[C@H]1CNC(=O)C(=O)N1CCCc1cc(OC)c(OC)c(OC)c1 (some centres unmarked)	9.16
COc1ccc(NC2CCCN(C(=O)C3(C)CCCCC3)C2)cc1OC (centres unmarked)	11.3
Cc1c(C(=O)c2ccccc2C(=O)O)sc2ccccc12	15
COCc1cccc(C2=CC(=O)C[C@H](c3ccc(OC)cc3)C2)c1	-20.7
Cc1cc(Cl)ccc1OCC(=O)NNC(=O)c1cnccn1	11.6
Cc1ccc2nc(C)c(CN3CCN(c4ccc([N+](=O)[O-])cc4Cl)CC3)n2c1	-69.3
O=C(NCc1cccc(Br)c1)c1cc(-c2ccccc2)nn1CC1CC(c2cccc([N+](=O)[O-])c2)=NO1 (centres unmarked)	-0.929
Cc1ccc(N2CC(C(=O)N3CCOCC3)CC2=O)cc1C (centres unmarked)	6.52
Cc1ccc(C)c(NNC(N)=S)c1	14
Cc1cc(SCC(=O)NCCN2C(=O)CSC2=O)nc2c(C)cccc12	0.207
CCN1CCN(c2ccc(S(=O)(=O)N3CCCCC3)cc2NC(=O)c2cccc(F)c2)CC1	-34.6
CCCc1ncc(CN2CCCC(C(=O)Nc3ccc(-c4cccc(OC)c4)cc3)C2)cn1 (centres unmarked)	-39.7
Cc1cccn2c(=O)c3cc(C(=O)NCc4cccnc4)c(=N)n(CC4CCCO4)c3nc12 (centres unmarked)	-75.6
CCCOc1ccc2oc(=O)c3c(c2c1)CCCN3C(=O)CN1CCCC(C(=O)OCC)C1 (centres unmarked)	-65.5
CCc1nnc(NC(=O)CCC(=O)NC2CCCCC2)s1	15.8
Cc1csc(NC(=O)c2ccccc2)n1	16.8
CCCCNC(=O)[C@H](CSCc1ccccc1)N1Cc2ccccc2C1=O	-68.5
CCCCN(CC)CCNC(=O)c1cc2cc3ccc(Cl)cc3nc2o1	-72.5

SMILES	hERG current change (%, negative = inhibition) at 10uM [%]
CCC(C)NC(=O)CS(=O)Cc1nc(-c2cccc(OC)c2)oc1C (centres unmarked)	2.84
O=C(O)CCCN1C(=O)/C(=C\C(Cl)=C\c2ccccc2)SC1=S	13.6
CCCCCCNCc1ccc(Br)cc1.Cl	-61.7
COc1ccccc1N(C)S(=O)(=O)c1ccc(C(=O)NCC2CCCCC2)cc1	-3.05
Cn1c(C(=O)NCCN2CCN(c3ccccc3F)CC2)cc2c(=O)n(C)c3ccccc3c21	-4.62
CC(C)n1cc(CN2CCC(C(=O)Nc3ccc(Oc4ccccc4F)cc3)CC2)cn1	-76.1
O=C(Cc1csc(NC(=O)Nc2ccc(Cl)cc2)n1)NCc1ccccn1	-44.7
CC(=O)N1CCc2cc(S(=O)(=O)NC(Cc3ccccc3)C(=O)Nc3cc(C)ccn3)ccc21 (centres unmarked)	1.38
CCOc1cc(-c2cc(N)n[nH]2)cc(OCC)c1OCC	14.6
COc1ccc(OC)c(CCNC(=O)C(C)n2nc(C)c3c(C)n(-c4ccccc4)nc3c2=O)c1 (centres unmarked)	-0.756
COc1ccc(-c2c(C)oc3c(CN4CCOCC4)c(O)ccc3c2=O)cc1	7.31
Cc1sc(NC(=O)Cn2[nH]c(=O)c3ccccc3c2=O)nc1-c1ccccc1	11.6
COc1ccccc1C(=O)NCC(=O)OCC(=O)c1ccc2c(c1)-c1ccccc1C2	-0.208
CC(C)n1c(SCC(=O)N2CCN(C)CC2)nc2c1c(=O)n(C)c(=O)n2C	2.15
CCC(C)NC(=O)CSc1nc2ccc(N3CCOCC3)cc2c(=O)n1CCc1ccccc1 (centres unmarked)	3.14
CN(C)C(=O)N1CCC(C(=O)N2CCCC(C(=O)c3cccc4ccccc34)C2)CC1 (centres unmarked)	-33.8
O=C1C=C(c2ccc(-c3ccccc3)cc2)C[C@@H](c2ccc(Cl)cc2)C1	21.8
CC(=O)N1CCc2cc(S(=O)(=O)NC(Cc3ccccc3)C(=O)NCCN3CCCCC3C)ccc21 (centres unmarked)	5.72
COc1ccccc1NC(=O)Nc1nc(CC(=O)NCc2cccnc2)cs1	-13.3
O=C(COC(=O)C12CC3CC(CC(O)(C3)C1)C2)NCCc1ccc(Cl)cc1	-10.8
